# Reference: PubChem BioAssay AID624256 (NMMLSC, 2012)
# Screen size: about 360,000 compounds; about 3,700 (1%) were called active. Roughly 2% stayed inconclusive and do not appear here.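 The calls were made as follows: active = normalized GFP-positive differentiation at or above the plate's own cutoff, the solvent-only control mean plus 3 SD; inconclusive = no clear call, values can overlap the other calls; inactive = the rest.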 Many of the other results were omitted from the sample, so actives are more common in it than they were.
# Experiment: HoxA9-arrested leukemia cell differentiation promoters – flow cytometry, MLPCN library, primary screen (AID 624256);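 as to GFP+ MAC1+ double positive: cells exposed to compound for four days before flow analysis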;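 as to normalized GFP-positive differentiation: cells exposed to compound for four days before flow analysis; 0% = DMSO wells and 100% = fulvestrant positive control at 5 µM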
# Conditions: ER-HoxA9 myeloid progenitors, lysozyme-GFP differentiation, at 10 µM; GFP+ MAC1+ double positive: measured here: differentiation confirmed by MAC1 staining, stronger effect = higher value; normalized GFP-positive differentiation: stronger effect = higher value
SMILES,GFP+ MAC1+ double positive,outcome,normalized GFP-positive differentiation
Cc1[nH]c(=O)c(C(=O)/C=C/c2ccccc2)c2c1CCCC2,10.9%,,31.7% (active)
COC(=O)c1ccc2nc(-c3ccccc3)c(Cc3ccc(OC)cc3C)n2c1,1.4%,inactive,
C=CCC[C@H](CCCCC)OC(=O)/C=C/[C@H](O)[C@@H](O)C[C@@H](O)CC=C,1.1%,inactive,
CC(=O)N1C[C@@H](CO)[C@@H](N(C)C(=O)c2ccco2)C[C@H]1c1ccccc1,0.1%,inactive,
Cc1cc(O)ccc1-c1cc(C(=O)NCc2cc(C(F)(F)F)cc(C(F)(F)F)c2)[nH]n1,0.4%,inactive,
CC1=C(C(N)=O)C(c2ccc(F)cc2)n2nc(CCCO)nc2N1 (stereo not drawn),1%,inactive,
CCN(CC)c1ccc2cc(C(=O)O)c(=O)oc2c1,2.8%,,30.9% (active)
COCCCn1c(=O)/c(=C/c2ccccc2OC(C)C)s/c1=C(\C#N)C(=O)Nc1ccc(C(=O)O)cc1,2.8%,,20.2% (active)
CCOC(=O)c1cc2cc(OC)ccc2n1C1CCN(C)CC1,0.3%,inactive,
COc1ccc([C@H]2CC(=O)C[C@@H](CCn3cc(CC4CCCC4)nn3)O2)cc1,0.4%,inactive,
COC(=O)[C@@]12C[C@@H](CC(=O)NCCCCc3ccccc3)C(=O)N(Cc3ccccc3)C1=CCC(C)(C)C2,3.1%,inactive,
COc1cc(/C=C2/C(=O)NN(c3cccc(Cl)c3)C2=O)cc(Br)c1O,11.4%,,287% (active)
CCc1c(-c2ccc(F)cc2)ncn1Cc1cccc(-c2ccccc2)c1,3.4%,inactive,
COC(=O)[C@]12CCCCC=C1N(CCC1=CCCCC1)C(=O)[C@H](CC(=O)N1CCSCC1)C2,0.5%,inactive,
CC(C)(C)C1CCC(=O)N2CCC[C@]2(c2ccccc2)C1 (stereo partly drawn),1%,inactive,
CC(C(=O)O)N1C(=O)c2cccc3cccc1c23 (stereo not drawn),1.4%,inactive,
Nc1ccc(C(=O)Nc2ccccc2N)cc1,1.3%,,21.2% (active)
COc1ccc2c(c1)c1ncn(Cc3ccccn3)c(=O)c1n2C,0.7%,inactive,
CCc1nc2c(OCc3ccccc3)cccn2c1N(C)C(=O)c1ccco1,1.6%,inactive,
Cc1cc2nc3c(=O)n(Cc4ccccc4)c(=O)[nH]c3nc2cc1N,5%,,282% (active)
CC(C)OC(=O)C(C#N)c1nc2ccccc2nc1N1CCN(Cc2ccccc2)CC1 (stereo not drawn),0.7%,,12.1% (active)
CCCCn1nnnc1C(c1cccc(OC)c1OC)N1CCN(C/C=C/c2ccccc2)CC1 (stereo not drawn),1%,inactive,
O[C@H]1C[C@H](c2ccc(Cl)cc2)N(Cc2cccs2)C[C@@H]1n1cc(C2CC2)nn1,3.6%,,19.2% (active)
CC(OC(=O)CCc1nc(=O)c2ccccc2n1C)C(=O)NCc1ccc2c(c1)OCO2 (stereo not drawn),0.9%,inactive,
CCCCNC(=O)C[C@@H]1C[C@@]2(C(=O)OCC)CCC=C2N(Cc2cccc3ccccc23)C1=O,0.6%,inactive,
O=C(Cc1csc(Nc2nc(=S)[nH]c3ccccc23)n1)NCCCN1CCN(c2cccc(Cl)c2)CC1,1%,inactive,
Cc1cc2nc(-c3ccc(Cl)cc3)c(Cc3cccc(F)c3)n2c(C)c1Br,1.3%,inactive,

SMILES,GFP+ MAC1+ double positive,outcome,normalized GFP-positive differentiation
CCCCC(=O)Nc1nc(C)c(-c2csc(Nc3ccc(Cl)cc3)n2)s1,0.8%,inactive,
Cc1nc2cc(NC(=O)Nc3cccc(F)c3)ccc2n1C,0.6%,inactive,
COc1ccc(C(c2nnnn2C2CCCC2)N2CCN(C/C=C/c3ccccc3)CC2)cc1 (stereo not drawn),0.9%,inactive,
COc1ccc(C2C(C#N)=C(N)N(c3ncn[nH]3)C3=C2C(=O)CCC3)cc1 (stereo not drawn),0.3%,inactive,
CCN1C(=O)[C@@H]2[C@@H]3CN(S(=O)(=O)c4ccccc4C)[C@@H](c4ccc(Cl)cc4)[C@@H]3C(=O)C[C@@H]2C1=O,0.5%,inactive,
O=C(COC(=O)c1ccc(O)cc1O)NC(=O)c1ccccc1,0%,inactive,
CCOC(=O)N1CCN(C(=O)c2cc3c(-c4ccc(Cl)cc4)nn(C)c3s2)CC1,33.3%,,83.1% (active)
COc1ccc(S(=O)(=O)N2CCOCC2)cc1C(=O)Nc1nc2ccccc2s1,27.7%,,33.1% (active)
CN(CCO)C(=O)c1nc[nH]c1C(=O)N(C)Cc1ccccc1,0.2%,inactive,
Cc1[nH]c2ccccc2c1C(=O)c1cc([C@H](NC(=O)OC(C)(C)C)C(C)C)sc1N,1%,inactive,
Cn1c(Nc2ccc(F)cc2)nc2cc(-c3ccsc3)sc2c1=O,0.7%,inactive,
CCN(CC)S(=O)(=O)c1ccc(N2CCOCC2)c(NC(=O)c2ccc(=O)n(C)n2)c1,0.1%,inactive,
c1ccc2c(c1)nnn2-c1ccncc1,0.8%,inactive,
COc1ccc(CN(Cc2ccc(OC)cc2)C(=O)c2cccs2)cc1,0.3%,inactive,
N#CC1=C(N)Oc2c(ccc3cccnc23)C1c1ccncc1 (stereo not drawn),0%,inactive,
Cc1ccc(C(=O)NC2CCCC(C)C2C)cc1S(=O)(=O)N1CCCCC1 (stereo not drawn),2.2%,,27.1% (active)
Cc1ccc2nc(-c3ccccc3)c(CC3CCCCC3)n2c1,0.3%,inactive,
CCOc1ccc(/C=C(/C#N)c2nnc(N3CCOCC3)n2-c2ccccc2)cc1OC,0.8%,inactive,
O=C(Nc1ccc(S(=O)(=O)NCC2CCCO2)cc1)c1ccc(F)cc1 (stereo not drawn),0.4%,inactive,
COc1ccc(N(CCC#N)S(=O)(=O)c2ccc(Cl)cc2)cc1,6.2%,,17% (active)
CCSc1nc(-c2ccc(OC)cc2)cc(-c2ccc(OC)cc2)c1C#N,7.7%,inactive,
CCC(c1nnnn1-c1ccc2c(c1)OCCO2)N1CCN(c2ccc(C(F)(F)F)cn2)CC1 (stereo not drawn),0.4%,inactive,
COc1cccc(-c2noc(C3CCCN(C(=O)c4ccc(F)cc4)C3)n2)c1 (stereo not drawn),1.2%,inactive,
CN(C)c1cccc(NC(=O)c2ccc(-c3ccc(F)c(F)c3)c3ccoc23)c1,1.3%,inactive,
Nc1nc2cc(Cl)ccc2n1N,1.5%,inactive,
CCOC(=O)N1CCN(C(=O)C[C@@H]2C[C@@]3(C(=O)OC)CC(C)(C)CC=C3N(Cc3ccco3)C2=O)CC1,1.2%,inactive,
CCCCCCCCN1C(=O)[C@H](CC(=O)NCC23CC4CC(CC(C4)C2)C3)C[C@@]2(C(=O)OC)CCCCC=C12,1%,inactive,
